Test results reported in ChEMBL document CHEMBL3988442, “University of Dundee, Small-Polar-MMV Screening Library” (2021).
In all, about 38,000 compounds went through this assay and about 1,200 (3.2%) showed an effect of 50% or more. The median lay at about -58%. What follows is part of a selection rich in strong results, with near analogues and random picks from the rest.

Test system: Plasmodium falciparum
Test: Calibr Malaria Delayed Death Assay SOP
Type: functional, organism-based
Parameters: scale not given: in the data most compounds retested in dose-response had high values
Details: concentration 4.99e-06 (unit not given; other assays of the set use mol/L)

Question: CCCC(=O)N1CCc2c(CNS(C)(=O)=O)cncc2C1.Cl was tested. Which “Percent Effect” value did it give?
Answer: Its value is -54.25%.

Question: For O=C(O)C(F)(F)F.O=S(=O)(c1cccs1)N1Cc2nc(CN3CCCC3)oc2C1, which “Percent Effect” value is on record?
Answer: Its value is -93.44%.

Question: With CC(=O)N1CCCN(CC(C)(O)c2cccc(C(F)(F)F)c2)CC1 (stereo unspecified) as the compound, how does the “Percent Effect” value read?
Answer: Its value is -93.83%.

Question: How did the “Percent Effect” value turn out when CN1C(Cn2cccn2)C[C@@H]2CN(Cc3ccccn3)CC[C@@H]21.O=C(O)C(F)(F)F.O=C(O)C(F)(F)F.O=C(O)C(F)(F)F.O=C(O)C(F)(F)F (stereo partly specified) was run?
Answer: Its value is 41.52%.

Question: How did the “Percent Effect” value turn out when Cc1ccc(C(=O)Nc2nnc(CC(C)C)s2)c(-n2cnnn2)c1C was run?
Answer: Its value is -82.26%.

Question: How did the “Percent Effect” value turn out when COc1ccc(NC(=O)c2cc3c([nH]c2=O)CCCC3=O)c(OC)c1 was run?
Answer: The value was -49.85%.

Question: For Cc1ccc(CNC[C@H]2Cn3cc(-c4ccccc4)nc3CO2)cc1, which “Percent Effect” value is on record?
Answer: Its value is -116.4%.

Question: Cc1ccc(O)c(CNc2cccc(CN3CCSCC3)c2)n1 was tested. Which “Percent Effect” value did it give?
Answer: Its value is -16.46%.

Question: How did the “Percent Effect” value turn out when CN1CCN(c2ccccc2NC(=O)NCCc2ccc(O)cc2)CC1 was run?
Answer: The value was -22.54%.

Question: For CC(C)C(=O)N1CCN(CC(O)c2cc(Cl)ccc2Cl)CC1 (stereo unspecified), which “Percent Effect” value is on record?
Answer: The value was -47.78%.

Question: How did the “Percent Effect” value turn out when Clc1ccccc1C1(c2ccnc(-c3ccncc3)n2)CCNCC1 was run?
Answer: The value was 82.92%.

Question: With CCCSCC(=O)N1CCCC(CO)(CCC)C1 (stereo unspecified) as the compound, how does the “Percent Effect” value read?
Answer: Its value is -200.5%.

Question: CCN(CC)C[C@H]1CN2CC[C@H]1C[C@@H]2CNC(=O)c1ccco1 was tested. Which “Percent Effect” value did it give?
Answer: Its value is -99.74%.

Question: O=C(O)C(F)(F)F.O=C(O)C(F)(F)F.c1cncc(C2COC3(CCN(Cc4nccs4)CC3)C2)c1 (stereo unspecified) was tested. Which “Percent Effect” value did it give?
Answer: Its value is -1.865%.

Question: How did the “Percent Effect” value turn out when CC(c1cc(F)ccc1F)N1CCN(Cc2nccn2C)CC1 (stereo unspecified) was run?
Answer: Its value is -48.8%.

Question: With COCCn1ccnc1C1CCCN(c2ncnc3c2CCC3)C1 (stereo unspecified) as the compound, how does the “Percent Effect” value read?
Answer: The value was -114.3%.

Question: How did the “Percent Effect” value turn out when CCOC(=O)NC1CCCN(Cc2ccc(-n3cncn3)c(C)c2)C1 (stereo unspecified) was run?
Answer: Its value is -7.286%.

Question: COCCNC(=O)NCc1ccc(OC(C)C)c(F)c1 was tested. Which “Percent Effect” value did it give?
Answer: The value was -81.14%.

Question: With CC(=O)NC1CCCN(C(=O)NCc2cccnc2N(C)C)C1 (stereo unspecified) as the compound, how does the “Percent Effect” value read?
Answer: The value was -14.71%.

Question: For CNC(=O)COC(=O)c1ccn(-c2ccc(Cl)c(Cl)c2)n1, which “Percent Effect” value is on record?
Answer: Its value is -33.36%.

Question: OCc1csc(N2CCCC(COc3cccc(F)c3)C2)n1 (stereo unspecified) was tested. Which “Percent Effect” value did it give?
Answer: Its value is 81.1%.

Question: For COc1cc2nc(NCc3ccc(C)nc3)nc(N)c2cc1OC, which “Percent Effect” value is on record?
Answer: Its value is 90.21%.

Question: O=C1NCc2ccc(NC(=O)C3CCCN3c3nccs3)cc21 (stereo unspecified) was tested. Which “Percent Effect” value did it give?
Answer: Its value is -60.91%.

Question: With CCS(=O)(=O)N1CCC2(CCN(C(=O)c3cccs3)CC2)CC1 as the compound, how does the “Percent Effect” value read?
Answer: The value was -4.516%.

Question: With CCCn1ccnc1CN1CCc2[nH]cnc2C1Cc1ccccc1 (stereo unspecified) as the compound, how does the “Percent Effect” value read?
Answer: The value was 64.79%.

Question: How did the “Percent Effect” value turn out when COc1ncnc2c1CCN(Cc1cccs1)CC2.O=C(O)C(F)(F)F was run?
Answer: The value was -104.3%.

Question: With Cc1cc(C)n(CC2CN(CC3CCCC3)CCO2)n1 (stereo unspecified) as the compound, how does the “Percent Effect” value read?
Answer: The value was -35.36%.

Question: For O=C(NCC(O)COc1ccc(C(F)(F)F)cc1)Nc1nncs1 (stereo unspecified), which “Percent Effect” value is on record?
Answer: Its value is -99.86%.

Question: Which “Percent Effect” value does the source give for C[C@]1(O)CN(CCC(N)=O)CC[C@@H]1Oc1cccc(F)c1 here?
Answer: The value was -45.94%.

Question: CN1CCCc2c1nc1c(c2N)CCC1 was tested. Which “Percent Effect” value did it give?
Answer: Its value is -51.79%.

Question: For CN1CCn2c(-c3cccc(F)c3)cnc2C12CCN(CC1CC1)CC2.O=C(O)C(F)(F)F.O=C(O)C(F)(F)F.O=C(O)C(F)(F)F, which “Percent Effect” value is on record?
Answer: Its value is 75.26%.
